# High-throughput results from PubChem BioAssay.
# Most compounds without a hit are left out; they make up all but 19% or so of the library.
# Lassa entry inh: inhibitors of Lassa virus binding or cell entry | 1.2% of 300,000 active | AID 540256 | Potency, µM (series often up to 37.9 µM), without a hit: at the highest dose activity change, negative = inhibition, most hits filed as inhibitors | Lassa virus pseudotype entry inhibition, cell reporter; calls by dose curve; tested in HEK293 cells; further: potency means the concentration at half of the fitted maximal effect; on the % scale 0 is the no-effect control and ±100 the full control effect; nearly all actives have a fitted effect of over 50% in size
# Pf growth 48h: inhibits P. falciparum growth in the first generation, 48 h. 5.9% of 310,000 active. P. falciparum luciferase growth in erythrocytes, 48 h. AID 504832. Potency, µM (doses to about 28.7 µM), without a hit: at the top dose activity change, negative = inhibition, hits mostly inhibitors; further: potency means the concentration at half of the fitted maximal effect; on the % scale 0 is the no-effect control and ±100 the full control effect
#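 Compounds are pin-transferred into medium, infected erythrocytes (2% hematocrit, 0.1% parasitemia final) are added, and plates sit one parasite generation at 37 C in 5% CO2. Detection reagent is then added and luminescence measured.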
# CHX counter: counter-screen for Shiga toxin inhibitors: cycloheximide protein synthesis inhibition | max response, % | cell reporter, cycloheximide protein synthesis inhibition counterscreen | 12% of 300,000 active; in the data active means max response mostly above about 13%, no sharp cut-off; inactive means mostly below about 14%; further: read at 38.3 µM for the half of the compounds with a filed dose; 0% is about no effect
# Pf growth 96h: P. falciparum growth inhibition at 96 hour, primary screen for plastid delayed-death inhibitors; P. falciparum luciferase reporter growth, 96 h; Potency, µM (doses to about 28.7 µM), for inactives: top-dose activity change, negative = inhibition, usual class: inhibitors; 6.9% of 320,000 active; AID 504834; further: potency means the concentration at half of the fitted maximal effect; on the % scale 0 is the no-effect control and ±100 the full control effect
#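 Erythrocytes infected with luciferase-expressing P. falciparum were dispensed at 2% hematocrit and 0.05% parasitemia (final), then incubated with compounds 96 hours at 37 C in 5% CO2. Luminescence after detection reagent addition reported growth.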
# Shiga toxin inh: blocks Shiga toxin action in Vero cells. inhibition, % at 38.7 µM. Vero cells, Shiga toxin protein synthesis inhibition reporter. 9.2% of 290,000 active; in the data active means inhibition mostly above about 28%, no sharp cut-off; inactive means mostly below about 43%; further: 0% is about no effect
# MARV entry inh: Marburg virus entry inhibition. Marburg virus pseudotyped entry inhibition, cell reporter. Potency, µM (highest dose often 37.8 µM), without a hit: top-dose activity change, negative = inhibition, most hits filed as inhibitors. 1.8% of 300,000 active. AID 540276; calls by dose curve; tested in HEK293 cells; further: potency means the concentration at half of the fitted maximal effect; on the % scale 0 is the no-effect control and ±100 the full control effect
# Starred values were filed as active, the others as inactive; ? = inconclusive; / = not tested or not shown; [ ] = remark or other dose. Unless noted, the call rests on the fitted dose curve; in most records, active means well fitted inhibition curve with a large enough effect; inconclusive means small, poorly fitted or top-dose-only effect, or another doubt; inactive means no such curve, though single readings can be large or run the other way.
SMILES,Lassa entry inh,Pf growth 48h,CHX counter,Pf growth 96h,Shiga toxin inh,MARV entry inh
COc1ccc(C(=O)NCCCNC(=O)c2ccco2)cc1OC,3%[46.1 µM],17%,-4,36%,-4,-16%[46.1 µM]
COc1cc(/C=N/NC(=O)CNC(=O)/C=C/c2ccco2)cc(OC)c1OC,2%,5%,-5,24%,-3,1%[46.1 µM]
Oc1ccc2ccccc2c1C=Nc1ccccc1-c1nc2ccccc2[nH]1,?,/,43*,?,59*,?
O=C(NC(NC(=S)Nc1ccc(Cl)cc1Cl)C(Cl)(Cl)Cl)c1cccc([N+](=O)[O-])c1 (configuration not stated),?,1.7µM*,-1,?,9,?
C/C(=N\NC(=O)c1cccc([N+](=O)[O-])c1)c1ccncc1,17%,32%,10,17%,27,-6%[14.2 µM]
Cc1ccc(C(=O)C[n+]2cccc3ccccc32)cc1,19%,13µM*,0,4.1µM*,8,-10%
Clc1ccccc1/C=C/c1nc(-c2cccnc2)no1,/,58%,41*,137%,98*,/
O=C(CCNC(=O)c1ccccc1)NCCc1ccc(Cl)cc1,-26%[46.1 µM],-2%,-2,11%,-1,-1%[46.1 µM]
O=C(CCCN1C(=O)[C@H]2CC=CC[C@H]2C1=O)NCc1nc(-c2ccc(Cl)cc2)no1,/,12%,-3,-12%,14,/
CC(C)C(=O)N1CCC(Cc2ccccc2)CC1,/,30%,-3,?,-10,/
O=C(COc1ccc(C(=O)c2ccccc2)cc1)NC1CCCCCC1,?,?,-2,?,-6,?
COc1ncnc2c1cnn2-c1ccccc1,7%,75%,37*,110%,81*,0%
Cc1ccc(-c2cc(C(=O)NC(C)c3ccccc3)c3ccccc3n2)cc1C (configuration not stated),5%[46.1 µM],/,/,/,/,/
Cc1ccccc1C(=O)Oc1ccc2ccc(O)cc2c1,/,217%,59*,123%,/,/
Cc1ccc(-n2nnc(-c3cccnc3Cl)n2)cc1,/,143%,47*,179%,87*,/
Nc1[nH]n(-c2ccccc2)c(=O)c1N=Nc1ccc2c(c1)OCO2,/,216%,36*,344%,121*,/
COc1cc(S(=O)(=O)NCc2ccccn2)c(OC)cc1Cl,14%,-23%,-2,9.3µM*,-6,0%
Cc1cc(C)nc(-n2nc(C)cc2NC(=O)c2cccc(S(=O)(=O)N(C)C)c2)n1,7%,?,-4,2%,7,22%
c1cnc2c(Oc3ncnc4sccc34)cccc2c1,/,31%,11,53%,27,/
O=C(CNC(=O)c1ccc(Cl)cc1Cl)OCC(=O)N1CCN(c2ccccc2)CC1,-5%,8%,-3,-2%,-11,16%
Cc1ccc(/C=N/n2c(-c3ccccc3)n[nH]c2=S)cc1,/,10%,-2,8%,/,/
O=[N+]([O-])c1ccc(S(=O)(=O)NCCc2ccncc2)cc1,-27%[46.1 µM],?,-2,26%,14,7%[46.1 µM]
COc1ccc(-c2nnc(SCC(=O)c3ccc(NC(C)=O)cc3)o2)cc1OC,-17%[46.1 µM],/,/,/,/,/
COc1cccc(-c2csc(N3CCN(C(=S)Nc4ccccc4OC)CC3)n2)c1,9%,?,2,?,-4,-25%
COc1cc(NC(=O)c2ccc(NS(=O)(=O)c3c(C)noc3C)cc2)cc(OC)c1,-12%,?,-3,0.33µM*,17,4%
SMILES,Lassa entry inh,Pf growth 48h,CHX counter,Pf growth 96h,Shiga toxin inh,MARV entry inh
Cc1c([N+](=O)[O-])cc(C(=O)Nc2ccc(Cc3ccncc3)cc2)cc1[N+](=O)[O-],-2%,13µM*,-3,-4%,-9,-14%
COc1ccc(CCC(=O)Nc2ccc(N3CCOCC3)cc2)cc1,1%,/,-1,12%,-21,?
CCc1ccc(NC(=O)c2cc(-c3ccc(OC)cc3)on2)cc1,0%,/,64*,?,41*,5%
Cc1oc(=O)oc1CN1CCN(c2cc3c(cc2F)c(=O)c(C(=O)O)c2n3C(C)S2)CC1 (configuration not stated),/,2.4µM*,/,1.7µM*,/,/
COc1ccc(-c2cc(C(=O)NC3CCCC3)no2)cc1,-4%[46.1 µM],90%,18*,16%,93*,?
O=C(COC(=O)/C=C/C(=O)OCC(=O)NC12CC3CC(CC(C3)C1)C2)NC12CC3CC(CC(C3)C1)C2,-21%,13%,-2,12%,9,8.9µM*
O=C(c1cc(-c2ccc(O)cc2)on1)N1CCCC1,?,164%,37*,20%,97*,11µM*
CCCCCn1c(=O)c(C(=O)Nc2ccccc2S(N)(=O)=O)c(O)c2ccccc21,?,33%,17*,8%,84*,?
COC(=O)Cn1c(=NC(=O)C(C)C)sc2c(C)cc(C)cc21,/,8%,-3,34%,1,/
COc1ccccc1/C=N/NC(=O)c1ccc(NC(=O)c2cccc([N+](=O)[O-])c2)cc1,/,5.2µM*,14,-1%,-2,/
CCOc1ccc(S(=O)(=O)N2CCOCC2)cc1NC(=O)CN1C(=O)NC(C)(c2ccccc2)C1=O (configuration not stated),-2%,?,/,?,/,?
COc1ccc(OCC(=O)Nc2ccc3nn(-c4ccc(OC)cc4)nc3c2)cc1,-8%[46.1 µM],/,/,/,/,/
CCOc1ccc(NC(=O)c2ccco2)cc1,?,-59%,30*,/,47*,?
O=C(NC1CCCCC1)N1CCCCCC1,8%,6%,12,20%,37,19%
Cc1ccc2sc(N(CCCN(C)C)C(=O)c3ccc(S(=O)(=O)N(C)C4CCCCC4)cc3)nc2c1C,13µM*,10µM*,/,12µM*,/,?
COc1ccc(-n2nc3c(N4CCCC(C(=O)NCc5ccccc5C)C4)nnc(C)c3c2C)cc1 (configuration not stated),6.3µM*,12µM*,/,2.1µM*,/,/
CCCN(CCC)S(=O)(=O)c1ccc(NC(=O)Cc2cccs2)cc1,-80%[14.3 µM],/,1,?,16,-22%
COc1ccccc1-c1cc(C(=O)N2CCCCC2C)no1 (configuration not stated),5%[46.1 µM],/,/,/,/,7%[46.1 µM]
O=C(CSc1nc2cc(C(=O)NC3CCCC3)ccc2c(=O)n1CC1CCCO1)c1cccc(Cl)c1 (configuration not stated),-6%[46.1 µM],/,/,/,/,/
O=C(Nc1nnc(-c2ccncc2)s1)C1CCCO1 (configuration not stated),21%,46%,17*,/,35*,0%
Cc1ccc(NC2CCCN(C(=O)Cc3nonc3C)C2)cc1C (configuration not stated),/,0%,18,?,-4,/
